Test [1] can be described thus: Viability qHTS for spleen associated tyrosine kinase inhibitor (SYKi) naive MV4-11 cells (AID 1963823). Note: nearly all actives have a fitted effect of over 40% in size. In short, it runs like this:
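Seeding of 500 SYKi-naive MV4-11 cells per well onto pre-dispensed compounds preceded a 72 hr incubation at 37 C. Luminescent CellTiter-Glo signal, read after 10 min at room temperature, reflected viable cells.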
(qHTS replaces the single test concentration by a dilution series.)

The nature of test [2]: Viability qHTS for spleen associated tyrosine kinase inhibitor (SYKi) drug resistant MV4-11 cells (AID 1963824). Note: nearly all actives have a fitted effect of over 35% in size. In short, it runs like this:
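SYK inhibitor-resistant MV4-11 AML cells, 500 per well, added to predispensed compounds and incubated 72 hr at 37 C, 5% CO2. Viability measured by CellTiter-Glo luminescence after 10 min at room temperature.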

Inconclusive results are not listed. Calls of active or inactive are those of the source. Calls come from the whole dose curve; as a rule, active = well fitted cell-killing curve with a large enough effect; inconclusive = small, poorly fitted or top-dose-only effect, or effect the other way; inactive = no such curve, though single readings can be large or run the other way.
Potency is the fitted concentration of half-maximal effect.

`O=S(=O)(Nc1ccccn1)c1ccc(N=Cc2c(O)[nH]c3ccc4ncsc4c23)cc1`: the Potency in test [1] was 0.0944 µM (active); in test [2] it was 0.299 µM (active).

Regarding `CC1=C[C@H](O)[C@H]2C(C)(C)CCC[C@]2(C)[C@@]1(O)CO`, the Potency result in test [1] was “inactive”. Moreover, the Potency in test [2] was 4.11 µM (active).

As for `CC(=O)N[C@@H](Cc1c[nH]c2ccccc12)C(=O)N[C@@H](CCC(=O)O)C(=O)N[C@@H](Cc1cnc[nH]1)C(=O)N[C@@H](CC(=O)O)C(=O)Nc1ccc2c(C(F)(F)F)cc(=O)oc2c1`, the Potency result in test [1] and in test [2] was “inactive” each time.

For the compound `CC1OC2O[C@H]3[C@@H](OCC(O)[C@H]3O)OC(=O)C34CCC(C)(C)CC3C3=CCC5C6(C)CC(O)C(OC7OC(CO)C(O)C(O)C7O[C@@H]7OC[C@H](OC(=O)CC(C)(O)CC(=O)OC1C(OC1OCC(O)C(O)C1O)C2O)[C@@H](O)[C@H]7O)C(C)(CO)C6CCC5(C)C3(C)CC4` (some centres undefined), the values for the Potency in test [1] and in test [2] were 8.93 µM (active) and 7.09 µM (active), respectively.

Regarding `C#C[C@]1(O)CC[C@H]2[C@@H]3CCC4=Cc5oncc5C[C@]4(C)[C@H]3CC[C@@]21C`, the figures for the Potency in test [1] and in test [2] were 15 µM (active) and 8.41 µM (active), respectively.

As for `COc1ccc(/C=C/C(=O)O[C@@H]2[C@@H](O)[C@H](C)O[C@@H](OC3C4C=COC(O[C@@H]5O[C@H](CO)[C@@H](O)[C@H](O)[C@H]5O)C4C4(CO)OC34)[C@@H]2O)cc1OC` (some centres undefined), the Potency result in test [1] and in test [2] was “inactive” throughout.

On to `C/C=C(\C)C(=O)O[C@H]1C=CC(=O)O[C@H]1/C=C/[C@H](O)[C@@H](C)O`, for which the Potency in test [1] was 9.2 µM (active); in test [2], 7.31 µM (active).

Regarding `COc1cc(C2Oc3c(OC)cc(/C=C/C(=O)OC[C@H]4O[C@@H](OC(C)(C)C(=O)O)[C@H](O)[C@@H](O)[C@@H]4O)cc3C2CO)ccc1O` (some centres undefined), the Potency entry in test [1] and in test [2] was “inactive” throughout.

For `Oc1cccc(Nc2ccnc3cc(-c4cccc(CN5CCOCC5)c4)sc23)c1`, the Potency in test [1] is 0.291 µM (active); in test [2] it was 0.461 µM (active).

`CCN(CC)CCNC(=O)c1c(C)[nH]c(/C=C2/C(=O)Nc3ccc(-c4csc(-c5ccccc5)n4)cc32)c1C`: the figures for the Potency in test [1] and in test [2] were 0.468 µM (active) and 1.32 µM (active), respectively.

`O=C(Nc1ccn[nH]1)c1c(F)cccc1F`: the Potency entry in test [1] and in test [2] was “inactive” each time.

In the case of `CN[C@H](CC(C)C)C(=O)N[C@H]1C(=O)N[C@@H](CC(N)=O)C(=O)N[C@H]2C(=O)N[C@H]3C(=O)N[C@H](C(=O)N[C@H](C(=O)O)c4cc(O)cc(O)c4-c4cc3ccc4O)[C@H](O[C@H]3C[C@](C)(N)[C@@H](O)[C@H](C)O3)c3ccc(c(Cl)c3)Oc3cc2cc(c3O[C@@H]2O[C@H](CO)[C@@H](O)[C@H](O)[C@H]2O[C@H]2C[C@](C)(NCc3ccc(-c4ccc(Cl)cc4)cc3)[C@@H](O)[C@H](C)O2)Oc2ccc(cc2Cl)[C@H]1O`, the Potency result in test [1] and in test [2] was “inactive” throughout.

`CC1OC2OC(=O)C3(C)CC4=C(CO)C5=C(CC(=O)C4(C)C(C1=O)C23)C(C)(C)OC(=O)C5` (centres undefined): the Potency result in test [1] and in test [2] was “inactive” in each case.

As for `CC1=COC(OC2OC(CO)C(O)C(O)C2O)C2C(CO)CC(OC(=O)/C=C/c3ccc(O)cc3)C12` (centres undefined), the Potency entry in test [1] and in test [2] was “inactive” throughout.

Take `CC1=CC2=C(C)C(=O)C(C)(O)C(O)C2CO1` (centres undefined): the Potency result in test [1] and in test [2] was “inactive” each time.

Take `C=C1CC[C@H]2[C@@](C)(CCC(O)[C@@]2(C)CO)[C@@H]1/C=C/C(=C\C(=O)O)C(=O)O` (some centres undefined): the Potency result in test [1] and in test [2] was “inactive” each time.

On to `CN(C)c1ccc(Nc2c3ccc(NC(=O)CCN4CCCC4)cc3nc3cc(NC(=O)CCN4CCCC4)ccc23)cc1`, for which the Potency in test [1] was 5.17 µM (active); in test [2], 4.11 µM (active).

Take `COc1cc(N)c(Cl)cc1C(=O)NC[C@@H]1CCN2CCC[C@@H]12`: the Potency result in test [1] and in test [2] was “inactive” in each case.

For `C=C1CCC2C(C)(C(=O)OC)CCCC2(C)C1CCC(C)CC(=O)O` (centres undefined), the Potency entry in test [1] and in test [2] was “inactive” each time.

Take `C=CCc1ccc(O[C@@H]2O[C@H](CO)[C@@H](O)[C@H](O)[C@H]2O)c(OC)c1`: the Potency result in test [1] and in test [2] was “inactive” each time.

As to `CCN1CCN(Cc2ccc(C(=O)Nc3ccc(C)c(Oc4ccc5c(c4)CC(=O)N5)c3)cc2C(F)(F)F)CC1`, the figures for the Potency in test [1] and in test [2] were 5.8 µM (active) and 8.2 µM (active), respectively.

`CCC/C=C/c1cc2c(C=O)c(O)c(CC=C(C)C)cc2o1`: the Potency in test [1] is 14.6 µM (active); in test [2] it was 16.4 µM (active).

With `c1cc(NCCc2c[nH]c3ccccc23)cc(Nc2ccncc2)c1`, the Potency in test [1] is 0.58 µM (active); in test [2], 0.651 µM (active).

`C[C@@H]1C(=O)O[C@H]2CC34[C@H]5C[C@@H](C(C)(C)C)C36[C@@H](OC(=O)[C@@H]6O)O[C@@]4(C(=O)O5)[C@]21O` (some centres undefined): the Potency result in test [1] and in test [2] was “inactive” in each case.

For the compound `CCCCC1CCN(CCCC(=O)c2ccccc2C)CC1`, the Potency in test [1] was 16.4 µM (active); in test [2] it was 13 µM (active).

Take `CN1C(=O)c2ccccc2-n2c(nc3ccccc3c2=O)[C@@]12O[C@H]2c1ccccc1`: in test [1], the Potency is 3.6 µM (active). In addition, in test [2], the Potency result is “inactive”.

As to `Fc1ccccc1CNCc1ccc(-c2ccnc3[nH]ccc23)cc1`, the Potency in test [1] was 5.17 µM (active); in test [2], 9.2 µM (active).

For the compound `COc1ccc(CN2C(=O)C(=O)c3cc(S(=O)(=O)N4CCC[C@H]4COc4cccnc4)ccc32)cc1`, the Potency result in test [1] and in test [2] was “inactive” in each case.

As for `CC1=CC(=O)CC2C1(O)CCC(C)C21CC(c2ccoc2)OC1=O` (centres undefined), the Potency entry in test [1] and in test [2] was “inactive” throughout.

`COc1ccc(/C=C/C(=O)O[C@H]2[C@H](O[C@H]3[C@@H]4C=CO[C@@H](O[C@@H]5O[C@H](CO)[C@@H](O)[C@H](O)[C@H]5O)[C@@H]4[C@@]4(CO)O[C@@H]34)O[C@@H](C)[C@H](O)[C@H]2OC(C)=O)cc1`: the Potency result in test [1] and in test [2] was “inactive” in each case.

Consider `C=C1CCC[C@]2(C)CC[C@@H](C(=C)C(=O)O)[C@H](O)[C@@H]12`, for which the Potency result in test [1] and in test [2] was “inactive” throughout.

In the case of `CC1=CC(=O)OC(C)(CC(C)(O)C(=O)O)C1` (centres undefined), the Potency entry in test [1] and in test [2] was “inactive” each time.

As for `O=C(NC1CCN(CCCCC2(C(=O)NCC(F)(F)F)c3ccccc3-c3ccccc32)CC1)c1ccccc1-c1ccc(C(F)(F)F)cc1`, the Potency in test [1] and in test [2] was 2.59 µM (active) each time.

For `O=C(O)COCCN1CCN([C@H](c2ccccc2)c2ccc(Cl)cc2)CC1`, the Potency entry in test [1] and in test [2] was “inactive” in each case.

For the compound `O=C(/C=C/c1ccc(O)cc1)O[C@@H]1C[C@@](O)(C(=O)O)C[C@@H](O)[C@@H]1O`, the Potency result in test [1] and in test [2] was “inactive” in each case.

With `O=C(Nc1ccc(CN2CCOCC2)cc1)c1ccc(-c2cccc(Cl)c2)o1`, the Potency was 8.2 µM (active) in test [1] and 9.2 µM (active) in test [2].

As for `COc1ccc(C(OC2OC(CO)C(O)C(O)C2O)C(C)O)cc1` (centres undefined), the Potency entry in test [1] and in test [2] was “inactive” in each case.

These data come from PubChem BioAssay (NCATS).
